Drawing on the supplement of paper PMC8047044, this text covers neurite formation score for 14 molecules.

The test system of the assay is Neuro-2a. The experiment in a line: neurite formation score, plate-normalized to DMSO control mean 5.04 (score (0-8 scale)); higher = more or longer neurites. The note with it: 0.1 µM. The procedure: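 Neuro-2a mouse neuroblastoma cells in PLL-coated 96-well plates were pre-treated for 1 h in DMEM(+) with each kinase inhibitor at 0.1 µM, then switched to serum-free DMEM(-) with inhibitor to induce neurite outgrowth and fixed about 2-3 h later. Three blinded observers scored neurite formation from 0 (no neurites) to 8 (long neurites on almost all cells).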
For `CN1CCN(c2cccc(Nc3nc4c(-c5ccc(S(C)(=O)=O)cc5)cccn4n3)c2)CC1`, the neurite formation score was 4.25.

In the case of `CCS(=O)(=O)Nc1ccc2[nH]c(O)c(C(=Nc3ccc(CN4CCCCC4)cc3)c3ccccc3)c2c1` [Hesperadin], the neurite formation score was found to be 3.92.

For `CC1=C(C(=O)Nc2cc3cn[nH]c3cc2F)C(c2ccc(C(F)(F)F)cc2)CC(=O)N1` (centres undefined), the neurite formation score came to 4.21.

`COc1cc2c(N3CCN(C(=O)Nc4ccc(OC(C)C)cc4)CC3)ncnc2cc1OCCCN1CCCCC1` [Tandutinib (MLN518)] returned a neurite formation score of 4.58.

`CNC(=O)c1cc(Oc2ccc(NC(=O)Nc3cc(C(C)(C)C)nn3-c3ccc4ncccc4c3)c(F)c2)ccn1` [DCC-2036 (Rebastinib)] had a neurite formation score of 3.92.

Regarding `O=c1cc(N2CCOCC2)oc2c(-c3ccccc3)cccc12`, the neurite formation score was 4.21.

Molecule `Cc1ccccc1CN1C2=NCCN2C(=O)C2=C1CCN(Cc1ccccc1)C2` showed a neurite formation score of 4.25.

For `N#Cc1c(NC(=O)c2cccc3ccccc23)sc2c1CCCC2`, the neurite formation score is 0.751.

Turning to `c1cn2cc(-c3ccc4cn[nH]c4c3)nc(Nc3ccc(N4CCOCC4)cc3)c2n1`, the neurite formation score is 5.08.

The molecule `NC1(C(=O)N[C@@H](CCO)c2ccc(Cl)cc2)CCN(c2ncnc3[nH]ccc23)CC1` registered a neurite formation score of 5.38.

With `NC(=O)c1cccc(-c2cc(Nc3ccc(OC(F)(F)F)cc3)ncn2)c1`, the neurite formation score worked out at 3.76.

On to `Cc1ccc(NC(=O)c2ccc(CN3CCN(C)CC3)cc2)cc1Nc1nccc(-c2cccnc2)n1` [Imatinib (STI571)], for which the neurite formation score came to 1.42.

With `Nc1ncnc2c1c(-c1cnc3[nH]ccc3c1)nn2C1CCCC1`, the neurite formation score came to 4.42.

In the case of `CCOc1ccn(-c2ccc(F)cc2)c(=O)c1C(=O)Nc1ccc(Oc2ccnc(N)c2Cl)c(F)c1`, the neurite formation score was found to be 4.21.
